# Source: PubChem BioAssay (NCI)
# This is part of a sample that, as a whole, favours compounds with a hit. Of some 83,000 tested, about 20% had one in any assay.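 Results are percent growth after 48 hours of single-concentration exposure. 100 means growth as in untreated cells, lower positive values show inhibition; negative values down to -100 show cell death.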 Unmarked numbers belong to inactive results. Activity calls are given as the source filed them. Rule for the calls: active = growth percent below 10; inactive = the rest.
# Experiments:
# Test in all cases: NCI-60 one-dose screen, 48 h (100 = growth as untreated, 0 = no growth, -100 = all killed)
# Conditions in all cases: 10 µM unless noted
# SK-MEL-2 melanoma = tested on: SK-MEL-2 melanoma
# EKVX NSCLC = tested on: EKVX NSCLC
# SN12C renal = tested on: SN12C renal
# UO-31 renal = tested on: UO-31 renal
# TK-10 renal = tested on: TK-10 renal
# ACHN renal = tested on: ACHN renal
# CAKI-1 renal = tested on: CAKI-1 renal
# A498 renal = tested on: A498 renal
# CCRF-CEM leukemia = tested on: CCRF-CEM leukemia
# MOLT-4 leukemia = tested on: MOLT-4 leukemia
SMILES,growth (SK-MEL-2 melanoma),growth (EKVX NSCLC),growth (SN12C renal),growth (UO-31 renal),growth (TK-10 renal),growth (ACHN renal),growth (CAKI-1 renal),growth (A498 renal),growth (CCRF-CEM leukemia),growth (MOLT-4 leukemia)
CN1CCN(CCCOc2cccc3nc(Nc4ccc(F)c(F)c4)ccc23)CC1,-49.7% (active),34%,24.4%,-54.3% (active),-4.13% (active),-31.4% (active),-29.1% (active),33.6%,-26.9% (active),-38.4% (active)
N[C@H]1CCC[C@@H]1NCCCCN1C(=O)c2cccc3cc([N+](=O)[O-])cc(c23)C1=O,84.2%,73.2%,29.7%,66%,44.5%,22.4%,94.3%,62.6%,2.24% (active),0.264% (active)
COc1ccc(Nc2ncccc2/C=C/C(=O)c2cc(OC)c(OC)c(OC)c2)cc1,-37.6% (active),60.8%,-18.1% (active),-79.6% (active),-14.6% (active),-83.4% (active),-23.6% (active),64.6%,-10.4% (active),-11.7% (active)
Nc1[nH]n2cc(-c3ccc(F)cc3)nc2c1N=Nc1ccc(S(N)(=O)=O)cc1,70.1%,108%,68.9%,58.3%,83.8%,52.3%,47.4%,40.1%,66.6%,85.8%
COc1cc(Cl)c(C)cc1NC(=O)c1cc2ccccc2cc1O,-33.1% (active),0.938% (active),8.39% (active),0.513% (active),6.75% (active),4.34% (active),-12.7% (active),-9.59% (active),7.39% (active),17.5%
COC1=C(C)C(=O)N2[C@@H]1[C@H](c1ccccc1)OC21C=CC(=O)C=C1,11.1%,70.3%,0.448% (active),-42.9% (active),20.8%,-29.3% (active),-59.6% (active),92.7%,-19.7% (active),-4.79% (active)
CCN1CCN(CCNc2nccc(-c3c(-c4ccc(F)c(OC)c4)nc4sccn34)n2)S1(=O)=O,37.7%,88.5%,70.8%,86.9%,118%,59.6%,77.5%,102%,59.5%,81.8%
CC/C=C\C[C@H](O)C/C=C1/C(=O)C=C[C@@H]1C/C=C\CCCC(=O)O,62.2%,105%,46.2%,74.3%,103%,84.5%,83.9%,90.9%,4.11% (active),5.7% (active)
COc1ccc(/C(C)=C(/c2ccc(OCCCN(C)C)cc2)c2ccc(OC(=O)c3ccccc3)cc2)cc1,90.9%,74.5%,79.1%,45.1%,87.8%,111%,89.7%,91.5%,64.3%,54.2%
CCN1C(=O)N(CC)C2Nn3c(s/c(=C\c4ccccc4Br)c3=O)=NC21 (stereo not given),48.5%,44.4%,35.4%,55%,81.5%,30.5%,21.5%,-0.799% (active),15.2%,23.2%
NC1=Nc2cc(OCCCCN3Cc4ccccc4C3)c(OCC3CC3)cc2C12CCCC2,12.5%,64.7%,66.5%,43.2%,87.1%,65.7%,1.68% (active),-0.354% (active),37.7%,29.9%
NC(N)=NS(=O)(=O)c1ccc(NC2=C(I)C(=O)c3ncccc3C2=O)cc1,106%,105%,101%,75.1%,118%,93.2%,90.4%,97.2%,107%,103%
C[C@]1(O)CC(=O)[C@]2(O)C3=C(C=C[C@]2(O)C1)C(=O)c1c(O)cccc1C3=O,89.7%,73.8%,3.18% (active),-96.6% (active),-82.8% (active),-100% (active),-59.8% (active),117%,0.446% (active),-12.8% (active)
O=C1Nc2ccccc2/C1=C/c1cccn1C(=O)c1ccc(Cl)s1,86.7%,22.6%,86.2%,65.1%,50.6%,47.7%,64%,67.4%,26.6%,30.3%
N#Cc1c(Nc2ccc(N3CCOCC3)cc2)nc(SCC(=O)c2ccc(Br)cc2)nc1-c1ccccc1,94.4%,100%,104%,87.3%,96.6%,109%,99.7%,105%,125%,99.2%
Oc1c(CN2CCOCC2)cc(COCc2ccccc2)c2cccnc12,36.9%,92.5%,39.9%,6.45% (active),31.1%,12.6%,13.5%,49.7%,11.7%,15.3%
CN1CCN(C(=S)SCCCCOc2cc(=O)oc3ccccc23)CC1,73.9%,88.1%,88.5%,72.3%,93.3%,92.9%,93.7%,74.7%,72.5%,73.2%
C[C@H](C(=O)N(CCc1ccc(Cl)c(Cl)c1)Cc1cncs1)[C@@H]1CC[C@H](C[C@H](C)n2cc(CN3CCC(c4ccc(Cl)cc4)CC3)nn2)O1,106%,95.4%,97.5%,82.2%,104%,102%,87.9%,108%,94.3%,-70% (active)
Cn1cc(-c2ccc(-c3cn(C)c4ccc(Cl)cc34)[nH]2)c2cc(Cl)ccc21,-18.9% (active),-89.2% (active),7.64% (active),-93.1% (active),-28.7% (active),-100% (active),4.42% (active),48.6%,-12.9% (active),19.1%
C#CCOc1cccc(-c2ncnc3cc(NC(=O)C=C)ccc23)c1,46.7%,72.2%,15%,15%,13.8%,25.5%,15.9%,44.5%,8.7% (active),30.8%
O=C(NNC(=O)c1nc2cc(F)ccc2n2cccc12)c1cnccn1,67.1%,29.2%,40.2%,33.3%,62.7%,26%,27.9%,19.9%,17.1%,15%
O=C(CCCCCNC(=O)c1cc(=O)c(O)co1)Nc1ccccc1,105%,98.1%,110%,83.9%,93.6%,102%,95.3%,96%,95.1%,106%
N#Cc1c(-c2ccccc2)nc(SCC(O)CN2CCOCC2)nc1N1CCOCC1 (stereo not given),7.33% (active),65.4%,57.8%,41.7%,40.8%,54.4%,37.4%,-3.34% (active),88%,83.2%
COc1ccc(-c2nc3c(N)c(CO)cnc3s2)cc1,105%,48.4%,108%,84.6%,91.9%,93.4%,88.7%,-19.1% (active),103%,91.1%
COc1cc(NC(=O)c2cncnc2Nc2ccc3c(ccn3Cc3ccccn3)c2)cc(OC)c1,45%,68.4%,56.2%,46%,73.3%,66.5%,44.2%,-12.5% (active),22.3%,24.9%
C=C1C(=O)O[C@H]2[C@H]1CC/C(Cn1cc(CCC)nn1)=C\CC[C@@]1(C)O[C@@H]21,44.7%,77.4%,23.1%,0.946% (active),-15.9% (active),-0.504% (active),5.35% (active),39%,-27.4% (active),-1.09% (active)
Cc1ccc(/C=C(\C#N)n2nnc3cc(F)c(F)cc32)cc1,14.8%,30.9%,2.07% (active),13.2%,22.4%,22.5%,32.6%,13%,5.57% (active),-2.32% (active)
